Results published in PubChem BioAssay (NCATS).
Inconclusive results are not listed. Unmarked numbers belong to inactive results. The call rests on the fitted dose curve; in most records, active means well fitted inhibition curve with a large enough effect; inconclusive means small, poorly fitted or top-dose-only effect; inactive means flat fitted curve, though single readings scatter.

Target: Aldehyde dehydrogenase, mitochondrial (Homo sapiens) (UniProt P05091)
Assay: qHTS for Inhibitors of the Aldehyde Dehydrogenase Family (ALDH2) Primary screen (AID 2061308);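 further: plate controls were vehicle for no effect and reference inhibitor for full effect; nearly all actives have a fitted effect of over 55% in size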
Settings: ALDH2 enzyme inhibition qHTS, 1536-well; series mostly up to 56 µM; activity change, negative = inhibition: at the top concentration

Row | SMILES | activity change, negative = inhibition
1 | C[C@@H]1[C@H](O)[C@@H](C)/C=C/C=C/CC/C=C/C=C/C=C/C=C/[C@H](O[C@H]2O[C@@H](C)[C@H](O)[C@@H](N)[C@H]2O)C[C@@H]2O[C@](O)(C[C@@H](O)[C@H](O)CC[C@@H](O)C[C@@H](O)C[C@@H](O)CC(=O)O[C@H]1C)C[C@H](O)[C@H]2C(=O)O | -9.79% [at 28 µM]
2 | CC(C)CCn1c(CN2CCN(C(=O)C3CC3)CC2)nc2c1c(=O)n(C)c(=O)n2C | 2.08%
3 | C=C(CO)C(=O)O[C@H]1CC(=C)[C@@H]2C[C@H](O)C(=C)[C@@H]2[C@H]2OC(=O)C(=C)[C@@H]21 | 3.51%
4 | CCOc1ccc(CCNC(=O)c2cc3sccc3n2CCN(C)C)cc1OCC | 10.9%
5 | COC(=O)c1ccc(O)c2ncc(N3CCN(C)CC3)cc12 | -18.9%
6 | CC(C)[C@H]1OC(=O)[C@H](Cc2ccccc2)N(C)C(=O)[C@@H](C(C)C)OC(=O)[C@H](Cc2ccccc2)N(C)C(=O)[C@@H](C(C)C)OC(=O)[C@H](Cc2ccccc2)N(C)C1=O | -5.24% [at 16.9 µM]
7 | CCOc1ccc(CCNC(=O)c2cc3ccncc3n2Cc2cccc(C)c2)cc1OCC | 2.43%
8 | CCOc1ccc(CCNC(=O)c2cc3ccccc3n2Cc2cccc(C)n2)cc1OCC | 2.06%
9 | Cc1nnc2n1-c1sc(CCc3ccc(CC(C)C)cc3)cc1C(c1ccccc1Cl)=NC2C (centres undefined) | 3.24%
10 | S=P(c1ccccc1)(c1ccccc1)c1c[n+](Cc2ccccc2)c2ccccn12 | 11.1%
11 | Cn1cc(Br)c(C2N=C(Nc3nc4ccccc4o3)NC3=C2C(=O)CCC3)n1 (centres undefined) | -0.226%
12 | CCN1CCN(C(c2ccc(Cl)cc2)c2ccc(Cl)cc2)CC1 | 8.03%
13 | O=C(Nc1ncc(Cc2ccc(C(F)(F)F)cc2)s1)c1cn(-c2ccccc2)cn1 | -1.38%
14 | CO[C@H]1C[C@H](O[C@H]2CC[C@]3(CO)[C@H]4CC[C@]5(C)[C@@H](C6=CC(=O)OC6)CC[C@]5(O)[C@@H]4CC[C@]3(O)C2)O[C@H](C)[C@H]1O | 2.24% [at 28 µM]
15 | Cc1[nH]c2ccccc2c1P(=S)(c1ccccc1)c1ccccc1 | -15%
16 | CC1=CC2/C=C(\C)CCC(O)C(O)/C=C/C(=O)C23C(=O)NC(CC(C)C)C3C1C (centres undefined) | -7.1% [at 28 µM]
17 | CC(=O)O[C@H]1C(=O)[C@]2(C)C(O)C[C@H]3OC[C@@]3(OC(C)=O)[C@H]2[C@H](OC(=O)c2ccccc2)[C@]2(O)C[C@H](O)C(C)=C1C2(C)C (some centres undefined) | -4.32% [at 16.9 µM]
18 | COC1C(O)C(C)OC(OC2C(CO)O[C@@H](O[C@@H]3CC4CCC5C(CC[C@]6(C)[C@@H](C7=CC(=O)OC7)CC[C@]56O)[C@@]4(C)[C@H](OC(C)=O)C3)C(O)C2O)C1O (some centres undefined) | 5.32% [at 16.9 µM]
19 | COc1cccc(CNc2ccc(C(=O)Nc3nccs3)cc2)c1O | 7.59%
20 | Cc1cccc2nc(NC3=NC(c4[nH]ncc4Cl)C4=C(CCCC4=O)N3)oc12 (centres undefined) | -1.88%

Row | SMILES | activity change, negative = inhibition
21 | Oc1ccc2c(c1)C13CCCC[C@H]1[C@@H](C2)N(CC1CCC1)CC3 | 2.94%
22 | Cc1ccccc1[C@@H](C(=O)NC1CCCCC1)N(C(=O)Cn1ccnc1C)c1cccc(F)c1 | 10.5%
23 | N#Cc1ccc(NC(=O)Nc2nnc(-c3ccncc3)s2)cc1Cl | 1.2%
24 | Cn1c(-c2ccccc2)c(P(=S)(c2ccccc2)c2ccccc2)c2ccccc21 | -3.5%
25 | CO[C@@H]1[C@H](O)[C@@H](O[C@@H]2C[C@H]3CC[C@@H]4C(CC[C@]5(C)[C@@H](C6=CC(=O)OC6)CC[C@]45O)[C@@]3(C)[C@H](O)C2)O[C@H](C)[C@@H]1O[C@@H]1O[C@H](CO)[C@@H](O)[C@H](O)[C@H]1O (some centres undefined) | -1.47% [at 16.9 µM]
26 | CC(C)=CCC[C@]1(C)C=Cc2c(O)c3c(c(CC=C(C)C)c2O1)O[C@]12C(=C[C@@H]4CC1C(C)(C)O[C@@]2(C/C=C(/C)C(=O)O)C4=O)C3=O | 0.174%
27 | C=C[C@H]1[C@H](O[C@@H]2O[C@H](CO)[C@@H](O)[C@H](O)[C@H]2O)OC=C2C(=O)OCC[C@H]21 | 11.5%
28 | CCOc1ccc(CCNC(=O)c2cc3ccccc3n2CCN2CCOCC2)cc1OCC | 0.667%
29 | C[C@H]1C/C=C/[C@H]2[C@@H]3O[C@]3(C)[C@@H](C)[C@H]3[C@H](Cc4ccccc4)NC(=O)[C@]32OC(=O)O/C=C/[C@@](C)(O)C1=O | 4.01% [at 28 µM]
30 | O=S(=O)(Nc1nccs1)c1ccc(NCc2cccc(F)c2O)cc1 | -4.45%
31 | CC(=O)Nc1ncc(S(=O)(=O)N2CCOCC2)s1 | 8.19%
32 | Cc1ccccc1C(=O)N1CCc2cc(N3CCC(NC(=O)Cc4ccccc4)C3)ccc21 (centres undefined) | -9.16%
33 | C[C@@H]1CCC/C=C/[C@H]2C[C@@H](O)C[C@@H]2[C@@H](O)/C=C/C(=O)O1 | -0.396%
34 | C=CC(C)(C)C12C=C(O)C(=O)N3/C(=C\c4cnc[nH]4)C(=O)NC31N(OC)c1ccccc12 (centres undefined) | 6.6% [at 28 µM]
35 | COC1CC(O[C@H]2CC[C@@]3(C)C(CCC4C3CC[C@]3(C)[C@@H](C5=CC(=O)OC5)CC[C@]43O)C2)OC(C)C1O (some centres undefined) | -6.88% [at 28 µM]
36 | CCOC(=O)C1CCN(C(=O)C2(NC(=O)Nc3ccccc3Cl)CCCC2)CC1 | -10.1% [at 28 µM]
37 | CCOc1ccc(CCNC(=O)c2cc3ncccc3n2Cc2cccc(C)c2)cc1OCC | -15.9%
38 | C=C(CO)[C@@]12O[C@@H]1[C@@]1(C)C(=CC2=O)CC[C@@H](O)[C@@H]1C | 3.05%
39 | COC(=O)C1(C)CCC(O)C2(C)c3cc(O)c(C(C)C)cc3C(O)C(OC(C)=O)C12 (centres undefined) | -2.23% [at 28 µM]
